# Reference: PubChem BioAssay (NCATS)
# Results filed as inconclusive are left out. Unmarked numbers belong to inactive results. Calls come from the whole dose curve. Positions of bridges follow the written chain, without caps; N, C: chain ends. Non-standard residues stand in square brackets, D forms with d. Residues, ends and D or L forms follow the SMILES beside them. Groups on a side chain read outwards from the residue. *: point of attachment. Phg(4-OMe) = COc1ccc([C@H](N)C(=O)O)cc1; d(aIle) = CC[C@H](C)[C@@H](N)C(=O)O; d(aThr) = C[C@@H](O)[C@@H](N)C(=O)O; NMeF = CN[C@@H](Cc1ccccc1)C(=O)O; Isobutyryl = CC(C)C(=O)*
# Assay: qHTS for inhibitors of Rabies Virus screened against the NCATS CANVASS Library (AID 1347402); note: 0% is about no effect
# Settings: Rabies virus infection cell assay; series mostly up to 45.9 µM; activity change, negative = inhibition: at the top concentration
row,Structure (SMILES),"activity change, negative = inhibition"
1,O[C@H]1c2ccccc2-c2c3c(cc4c2[C@@H]1NCC4)OCO3,-20.4%
2,C[C@H](CCC(O)C(C)(O)CO)[C@@]1(O)CC[C@@]2(C)C3=C(CC[C@@]21C)[C@@]1(C)CCC(OC(=O)CCC(=O)O)C(C)(C)[C@@H]1CC3 (some centres not stated),-25.6%
3,C[C@@H]1O[C@@H](Oc2c(-c3ccc(O)cc3)oc3cc(O)cc(O)c3c2=O)[C@H](O)[C@H](O)[C@H]1O,-2.11%
4,CC[C@H](C)[C@H]1NC(=O)[C@@H](NC(=O)C(C)C)[C@@H](C)OC(=O)[C@H](COC(=O)CNC(C)=O)NC(=O)[C@@H]([C@@H](C)O)NC(=O)[C@H](Cc2ccccc2)N(C)C(=O)[C@H](c2ccc(OC)cc2)NC1=O (Isobutyryl-T[d(aIle)][Phg(4-OMe)][NMeF][d(aThr)]S([Gly-Ac]); ester 1-C),-11.4%
5,CCCCCCCCCCCCCCCC(=O)OC/C=C(\C)CCCC(C)CC(C)C(C)C (configuration not stated),26.9%
6,C[C@@H]1O[C@@H](O[C@@H]2[C@@H](O)[C@H](O[C@@H]3[C@@H](O)[C@@H](O)C(O[C@H]4[C@H](OC(=O)[C@]56CCC(C)(C)C[C@H]5C5=CCC7[C@@]8(C)C[C@H](O)[C@H](O[C@@H]9C[C@H](CO)[C@@H](O)[C@H](O)[C@H]9O)[C@@](C)(CO)C8[C@H](O)C[C@@]7(C)[C@]5(C)CC6)OC[C@H](O)[C@@H]4O)O[C@H]3C)OC[C@H]2O)[C@H](O)[C@H](O)[C@H]1O (some centres not stated),1.36% [at 27.4 µM]
7,CC1(C)CCC[C@]2(C)[C@@H]1CC[C@@]13C[C@@H](CC[C@H]12)C(C)(O)C3 (some centres not stated),-11.3%
